Measurements taken from publication PMC7862700, “An all-to-all approach to the identification of sequence-specific readers for epigenetic DNA modifications on cytosine”.

How the values were obtained:
Assay in all cases: DAPPL (digital affinity profiling via proximity ligation, sequencing); 10 mM Tris-HCl pH 7.5, 50 mM NaCl, 1 mM DTT, 4% glycerol, room temperature, 30 min; GST-TFs on glutathione beads, 16-mer random dsDNA library, 0.1% formaldehyde crosslink after washing; high values mean tight binding
[1] = biological target: T1, FLI1 (Homo sapiens, UniProt Q01543 1-452); settings: protein: recombinant; tags: N-terminal GST; dsDNA, one strand shown
T1 sequence: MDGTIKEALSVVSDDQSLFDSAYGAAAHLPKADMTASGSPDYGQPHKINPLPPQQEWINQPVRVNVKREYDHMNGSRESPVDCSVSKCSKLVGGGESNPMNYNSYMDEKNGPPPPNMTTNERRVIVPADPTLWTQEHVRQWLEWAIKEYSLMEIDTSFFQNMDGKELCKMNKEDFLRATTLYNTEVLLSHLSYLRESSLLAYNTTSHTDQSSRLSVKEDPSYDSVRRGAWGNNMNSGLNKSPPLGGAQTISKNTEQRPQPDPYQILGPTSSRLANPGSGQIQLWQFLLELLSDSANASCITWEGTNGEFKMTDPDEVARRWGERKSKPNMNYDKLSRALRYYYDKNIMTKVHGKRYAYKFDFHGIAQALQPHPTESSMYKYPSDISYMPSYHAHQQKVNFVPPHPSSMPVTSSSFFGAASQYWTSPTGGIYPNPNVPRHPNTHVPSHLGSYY
Method in brief: (§1)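 Each value of binding signal is a hexamer's read frequency for a factor divided by the same hexamer's frequency in the tag-only sample. Barcoded, bead-captured GST fusions of human transcription factors made in yeast were pooled with that sample and incubated with 200 nmole of a random double-stranded 16-mer DNA library in Tris/NaCl/DTT/glycerol buffer at room temperature for 30 min. Washing, 0.1% formaldehyde crosslinking, proximity ligation, PCR and Illumina NextSeq500 sequencing followed.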

[2] = biological target: T2, ELK1 (Homo sapiens, UniProt P19419 1-428); settings: protein: recombinant; tags: N-terminal GST; dsDNA, one strand shown
T2 sequence: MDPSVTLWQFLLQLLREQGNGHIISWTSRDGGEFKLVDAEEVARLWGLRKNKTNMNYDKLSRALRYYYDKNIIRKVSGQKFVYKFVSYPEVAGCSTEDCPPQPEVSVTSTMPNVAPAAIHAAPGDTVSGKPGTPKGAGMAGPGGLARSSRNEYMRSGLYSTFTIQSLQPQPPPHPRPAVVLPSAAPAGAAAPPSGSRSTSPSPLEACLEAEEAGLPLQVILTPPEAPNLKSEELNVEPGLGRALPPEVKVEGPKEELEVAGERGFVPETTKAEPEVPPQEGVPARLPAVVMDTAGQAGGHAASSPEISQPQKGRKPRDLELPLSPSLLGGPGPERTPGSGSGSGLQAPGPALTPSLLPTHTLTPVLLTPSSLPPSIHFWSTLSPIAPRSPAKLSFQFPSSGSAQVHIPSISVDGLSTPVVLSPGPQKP
Method in brief: as §1

[3] = biological target: T3, GABPA (Homo sapiens, UniProt Q06546 1-454); settings: protein: recombinant; tags: N-terminal GST; dsDNA, one strand shown
T3 sequence: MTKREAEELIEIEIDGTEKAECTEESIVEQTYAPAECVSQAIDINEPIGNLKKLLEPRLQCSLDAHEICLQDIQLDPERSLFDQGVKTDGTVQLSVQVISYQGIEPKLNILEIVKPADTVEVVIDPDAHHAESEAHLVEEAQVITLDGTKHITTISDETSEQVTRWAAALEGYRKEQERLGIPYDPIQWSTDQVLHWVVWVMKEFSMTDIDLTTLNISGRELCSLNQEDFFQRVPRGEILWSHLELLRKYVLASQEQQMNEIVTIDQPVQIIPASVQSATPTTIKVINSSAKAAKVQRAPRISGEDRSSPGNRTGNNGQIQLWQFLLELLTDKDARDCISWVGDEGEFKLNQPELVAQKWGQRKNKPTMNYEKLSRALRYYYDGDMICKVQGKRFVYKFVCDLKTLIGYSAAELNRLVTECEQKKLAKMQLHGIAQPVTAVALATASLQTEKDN
Method in brief: as §1

[4] = biological target: T4, ERG (Homo sapiens, UniProt P11308 1-479); settings: protein: recombinant; tags: N-terminal GST; dsDNA, one strand shown
T4 sequence: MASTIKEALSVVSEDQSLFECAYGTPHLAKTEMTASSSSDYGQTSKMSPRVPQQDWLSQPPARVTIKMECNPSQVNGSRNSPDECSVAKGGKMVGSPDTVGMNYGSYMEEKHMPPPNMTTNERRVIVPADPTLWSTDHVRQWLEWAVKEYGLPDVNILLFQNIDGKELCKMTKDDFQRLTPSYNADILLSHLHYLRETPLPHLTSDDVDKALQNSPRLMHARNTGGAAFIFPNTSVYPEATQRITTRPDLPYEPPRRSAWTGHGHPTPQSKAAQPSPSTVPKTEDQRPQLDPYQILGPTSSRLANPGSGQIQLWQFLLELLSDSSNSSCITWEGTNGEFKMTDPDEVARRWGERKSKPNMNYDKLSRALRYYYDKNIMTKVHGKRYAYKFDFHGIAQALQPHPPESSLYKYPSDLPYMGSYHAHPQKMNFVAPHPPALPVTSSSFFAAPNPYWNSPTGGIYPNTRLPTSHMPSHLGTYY
Method in brief: as §1

[5] = biological target: ELF1 (Homo sapiens, UniProt P32519 1-619); settings: protein: recombinant; tags: N-terminal GST; dsDNA, one strand shown
ELF1, sequence (P32519 whole entry): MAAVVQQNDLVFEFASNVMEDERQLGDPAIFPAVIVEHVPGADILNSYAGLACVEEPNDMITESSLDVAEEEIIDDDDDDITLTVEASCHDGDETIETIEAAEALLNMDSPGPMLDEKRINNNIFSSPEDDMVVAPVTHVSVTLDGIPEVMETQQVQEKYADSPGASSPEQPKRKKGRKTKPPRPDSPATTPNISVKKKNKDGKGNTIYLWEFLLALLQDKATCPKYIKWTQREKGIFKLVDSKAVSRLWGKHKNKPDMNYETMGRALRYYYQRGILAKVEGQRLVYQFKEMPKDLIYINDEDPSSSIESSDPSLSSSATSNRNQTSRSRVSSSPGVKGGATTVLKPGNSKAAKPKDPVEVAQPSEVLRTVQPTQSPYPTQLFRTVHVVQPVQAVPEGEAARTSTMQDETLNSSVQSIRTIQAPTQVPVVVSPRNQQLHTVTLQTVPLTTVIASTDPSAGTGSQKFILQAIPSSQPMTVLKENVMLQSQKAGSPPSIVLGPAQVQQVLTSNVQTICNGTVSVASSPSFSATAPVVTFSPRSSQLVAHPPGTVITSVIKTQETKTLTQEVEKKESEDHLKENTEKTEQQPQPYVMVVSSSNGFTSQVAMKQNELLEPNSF
Method in brief: as §1

[6] = biological target: T5, EHF (Homo sapiens, UniProt Q9NZC4 1-300); settings: protein: recombinant; tags: N-terminal GST; dsDNA, one strand shown
T5 sequence: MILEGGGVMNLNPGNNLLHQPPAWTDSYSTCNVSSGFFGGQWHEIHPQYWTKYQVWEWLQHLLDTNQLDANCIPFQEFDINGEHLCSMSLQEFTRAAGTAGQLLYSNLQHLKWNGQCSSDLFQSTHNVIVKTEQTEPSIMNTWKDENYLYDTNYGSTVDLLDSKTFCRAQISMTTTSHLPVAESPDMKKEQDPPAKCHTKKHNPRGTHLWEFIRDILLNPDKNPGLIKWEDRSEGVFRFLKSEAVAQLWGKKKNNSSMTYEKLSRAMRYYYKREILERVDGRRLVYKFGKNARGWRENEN
Method in brief: as §1

[7] = biological target: SPI1 (Homo sapiens, UniProt P17947 1-270); settings: protein: recombinant; tags: N-terminal GST; dsDNA, one strand shown
Method in brief: as §1

[8] = biological target: SPIB (Homo sapiens, UniProt Q01892 1-262); settings: protein: recombinant; tags: N-terminal GST; dsDNA, one strand shown
SPIB, sequence (Q01892 whole entry): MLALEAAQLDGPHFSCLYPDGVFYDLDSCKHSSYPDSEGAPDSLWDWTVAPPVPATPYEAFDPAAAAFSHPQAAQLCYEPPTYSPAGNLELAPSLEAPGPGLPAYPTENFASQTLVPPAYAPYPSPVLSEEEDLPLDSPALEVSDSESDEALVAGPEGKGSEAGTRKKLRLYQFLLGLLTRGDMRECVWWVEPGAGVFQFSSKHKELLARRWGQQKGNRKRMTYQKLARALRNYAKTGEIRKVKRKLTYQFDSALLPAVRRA
Method in brief: as §1

[9] = biological target: T6, ELK3 (Homo sapiens, UniProt P41970 1-407); settings: protein: recombinant; tags: N-terminal GST; dsDNA, one strand shown
T6 sequence: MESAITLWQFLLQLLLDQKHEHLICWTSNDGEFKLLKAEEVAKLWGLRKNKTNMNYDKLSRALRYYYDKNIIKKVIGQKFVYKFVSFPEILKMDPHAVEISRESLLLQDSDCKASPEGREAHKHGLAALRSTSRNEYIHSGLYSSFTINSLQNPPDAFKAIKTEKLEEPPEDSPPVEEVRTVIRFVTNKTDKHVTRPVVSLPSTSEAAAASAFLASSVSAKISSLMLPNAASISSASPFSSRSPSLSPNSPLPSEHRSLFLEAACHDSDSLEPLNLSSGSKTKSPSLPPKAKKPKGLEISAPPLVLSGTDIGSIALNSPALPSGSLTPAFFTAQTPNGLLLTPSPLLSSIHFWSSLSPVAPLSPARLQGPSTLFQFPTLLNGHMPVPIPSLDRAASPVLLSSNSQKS
Method in brief: as §1

[10] = biological target: T7, FEV (Homo sapiens, UniProt Q99581 1-238); settings: protein: recombinant; tags: N-terminal GST; dsDNA, one strand shown
T7 sequence: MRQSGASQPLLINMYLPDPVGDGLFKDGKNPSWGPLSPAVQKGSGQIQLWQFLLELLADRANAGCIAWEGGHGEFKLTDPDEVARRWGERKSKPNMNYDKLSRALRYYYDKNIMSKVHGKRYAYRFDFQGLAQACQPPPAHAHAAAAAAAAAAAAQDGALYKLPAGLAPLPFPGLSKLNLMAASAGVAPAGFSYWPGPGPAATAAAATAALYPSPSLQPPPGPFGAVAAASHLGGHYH
Method in brief: as §1

[11] = biological target: ETV5 (Homo sapiens, UniProt P41161 1-510); settings: protein: recombinant; tags: N-terminal GST; dsDNA, one strand shown
ETV5, sequence (P41161 whole entry): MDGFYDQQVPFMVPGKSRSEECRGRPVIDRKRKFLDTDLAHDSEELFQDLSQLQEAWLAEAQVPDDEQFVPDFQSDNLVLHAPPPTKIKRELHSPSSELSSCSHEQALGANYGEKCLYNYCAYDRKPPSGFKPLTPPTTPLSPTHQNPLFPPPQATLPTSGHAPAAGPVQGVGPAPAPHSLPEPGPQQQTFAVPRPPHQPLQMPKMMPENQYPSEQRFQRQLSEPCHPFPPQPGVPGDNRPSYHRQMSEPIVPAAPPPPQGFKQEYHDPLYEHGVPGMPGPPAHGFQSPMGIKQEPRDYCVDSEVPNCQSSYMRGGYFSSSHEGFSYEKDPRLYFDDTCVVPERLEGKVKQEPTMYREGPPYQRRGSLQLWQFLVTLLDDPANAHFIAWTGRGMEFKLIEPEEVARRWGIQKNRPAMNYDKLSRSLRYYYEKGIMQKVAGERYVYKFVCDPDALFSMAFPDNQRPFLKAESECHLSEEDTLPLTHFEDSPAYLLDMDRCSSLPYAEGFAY
Method in brief: as §1

[12] = biological target: HSF1 (Homo sapiens, UniProt Q00613 1-529); settings: protein: recombinant; tags: N-terminal GST; chain copies: 3; dsDNA, one strand shown
HSF1, sequence (Q00613 whole entry): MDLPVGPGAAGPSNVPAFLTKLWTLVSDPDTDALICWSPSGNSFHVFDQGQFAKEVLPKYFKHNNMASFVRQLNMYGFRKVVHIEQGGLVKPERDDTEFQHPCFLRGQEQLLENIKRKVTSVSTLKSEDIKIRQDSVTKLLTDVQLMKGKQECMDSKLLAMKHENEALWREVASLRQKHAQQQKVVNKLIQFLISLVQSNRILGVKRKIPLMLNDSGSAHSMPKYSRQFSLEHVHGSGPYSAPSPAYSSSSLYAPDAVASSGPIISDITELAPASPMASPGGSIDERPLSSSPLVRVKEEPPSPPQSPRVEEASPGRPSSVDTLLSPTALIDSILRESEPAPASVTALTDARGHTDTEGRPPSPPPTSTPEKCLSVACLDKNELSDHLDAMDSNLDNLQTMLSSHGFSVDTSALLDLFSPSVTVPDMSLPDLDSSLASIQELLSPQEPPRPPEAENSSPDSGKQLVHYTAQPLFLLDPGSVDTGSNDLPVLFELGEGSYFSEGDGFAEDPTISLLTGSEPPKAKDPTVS
Method in brief: as §1

[13] = biological target: T8, SPIC (Homo sapiens, UniProt Q8N5J4 1-248); settings: protein: recombinant; tags: N-terminal GST; dsDNA, one strand shown
T8 sequence: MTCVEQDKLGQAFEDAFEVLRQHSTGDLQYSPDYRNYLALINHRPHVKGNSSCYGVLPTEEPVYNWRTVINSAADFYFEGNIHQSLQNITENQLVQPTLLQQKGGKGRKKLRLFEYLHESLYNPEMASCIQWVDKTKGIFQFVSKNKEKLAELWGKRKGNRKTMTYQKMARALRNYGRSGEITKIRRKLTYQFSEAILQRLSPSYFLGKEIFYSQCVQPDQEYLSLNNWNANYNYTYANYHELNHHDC
Method in brief: as §1

[14] = biological target: ELF4 (Homo sapiens, UniProt Q99607 1-663); settings: protein: recombinant; tags: N-terminal GST; dsDNA, one strand shown
ELF4, sequence (Q99607 whole entry): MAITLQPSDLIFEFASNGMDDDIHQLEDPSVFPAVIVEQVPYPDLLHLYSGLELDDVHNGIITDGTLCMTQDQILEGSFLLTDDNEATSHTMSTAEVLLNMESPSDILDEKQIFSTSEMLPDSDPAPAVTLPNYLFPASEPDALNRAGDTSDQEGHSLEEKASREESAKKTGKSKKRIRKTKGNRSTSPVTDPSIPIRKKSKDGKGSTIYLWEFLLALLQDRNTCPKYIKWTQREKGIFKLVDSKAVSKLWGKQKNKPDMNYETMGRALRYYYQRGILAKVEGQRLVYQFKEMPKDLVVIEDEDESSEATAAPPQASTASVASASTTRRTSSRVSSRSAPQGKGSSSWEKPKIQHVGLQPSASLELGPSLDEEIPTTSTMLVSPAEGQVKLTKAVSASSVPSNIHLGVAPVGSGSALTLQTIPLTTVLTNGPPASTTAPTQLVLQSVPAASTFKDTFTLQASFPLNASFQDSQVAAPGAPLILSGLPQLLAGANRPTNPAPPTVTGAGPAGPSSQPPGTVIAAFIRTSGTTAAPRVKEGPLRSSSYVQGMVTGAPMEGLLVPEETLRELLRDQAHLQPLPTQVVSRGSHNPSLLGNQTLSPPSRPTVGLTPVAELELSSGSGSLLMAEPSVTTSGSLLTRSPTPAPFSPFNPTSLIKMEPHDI
Method in brief: as §1

[15] = biological target: T9, ELK4 (Homo sapiens, UniProt P28324-2 1-405); settings: protein: recombinant; tags: N-terminal GST; dsDNA, one strand shown
T9 sequence: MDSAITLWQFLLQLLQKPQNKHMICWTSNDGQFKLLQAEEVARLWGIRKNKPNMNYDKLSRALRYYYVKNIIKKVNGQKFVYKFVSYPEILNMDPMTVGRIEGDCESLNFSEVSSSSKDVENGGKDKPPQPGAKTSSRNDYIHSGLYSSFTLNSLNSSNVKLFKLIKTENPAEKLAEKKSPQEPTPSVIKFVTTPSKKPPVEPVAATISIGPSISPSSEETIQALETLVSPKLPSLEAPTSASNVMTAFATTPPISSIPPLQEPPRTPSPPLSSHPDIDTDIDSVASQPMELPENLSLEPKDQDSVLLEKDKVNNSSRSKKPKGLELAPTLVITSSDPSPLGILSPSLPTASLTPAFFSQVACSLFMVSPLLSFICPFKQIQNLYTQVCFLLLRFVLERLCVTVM
Method in brief: as §1

[16] = biological target: T10, ETV2 (Homo sapiens, UniProt O00321 1-342); settings: protein: recombinant; tags: N-terminal GST; dsDNA, one strand shown
T10 sequence: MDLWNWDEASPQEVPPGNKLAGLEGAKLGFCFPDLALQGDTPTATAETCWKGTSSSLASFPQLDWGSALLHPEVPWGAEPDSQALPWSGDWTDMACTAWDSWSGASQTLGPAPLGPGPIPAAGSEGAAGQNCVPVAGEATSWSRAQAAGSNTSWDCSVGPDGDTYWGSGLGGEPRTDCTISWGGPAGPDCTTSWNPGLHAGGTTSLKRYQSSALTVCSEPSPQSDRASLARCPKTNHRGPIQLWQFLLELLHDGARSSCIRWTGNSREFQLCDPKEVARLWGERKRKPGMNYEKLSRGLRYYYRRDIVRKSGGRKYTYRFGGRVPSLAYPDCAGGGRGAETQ
Method in brief: as §1

[17] = biological target: T11, ELF3 (Homo sapiens, UniProt P78545 1-371); settings: protein: recombinant; tags: N-terminal GST; dsDNA, one strand shown
T11 sequence: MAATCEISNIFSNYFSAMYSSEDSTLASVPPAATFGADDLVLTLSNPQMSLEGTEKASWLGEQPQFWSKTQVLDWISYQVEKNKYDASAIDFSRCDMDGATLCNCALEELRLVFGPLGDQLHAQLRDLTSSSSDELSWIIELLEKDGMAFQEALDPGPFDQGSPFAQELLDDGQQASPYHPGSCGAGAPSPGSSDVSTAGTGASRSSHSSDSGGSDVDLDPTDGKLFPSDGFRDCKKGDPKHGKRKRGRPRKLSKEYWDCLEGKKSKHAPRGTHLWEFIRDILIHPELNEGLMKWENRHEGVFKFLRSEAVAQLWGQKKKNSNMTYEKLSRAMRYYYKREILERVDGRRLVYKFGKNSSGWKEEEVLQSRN
Method in brief: as §1

[18] = biological target: CRX (Homo sapiens, UniProt O43186 1-299); settings: protein: recombinant; tags: N-terminal GST; dsDNA, one strand shown
CRX, sequence (O43186 whole entry): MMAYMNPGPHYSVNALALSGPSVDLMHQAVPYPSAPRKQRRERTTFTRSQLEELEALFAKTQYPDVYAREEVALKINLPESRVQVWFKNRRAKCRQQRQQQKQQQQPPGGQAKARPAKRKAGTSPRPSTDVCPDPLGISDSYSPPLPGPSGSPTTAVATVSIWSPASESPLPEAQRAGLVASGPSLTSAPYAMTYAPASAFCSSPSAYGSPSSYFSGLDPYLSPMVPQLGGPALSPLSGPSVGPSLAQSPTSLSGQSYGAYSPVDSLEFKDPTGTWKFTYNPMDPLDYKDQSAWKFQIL
Method in brief: as §1

[19] = biological target: ETV1 (Homo sapiens, UniProt P50549 1-477); settings: protein: recombinant; tags: N-terminal GST; dsDNA, one strand shown
ETV1, sequence (P50549 whole entry): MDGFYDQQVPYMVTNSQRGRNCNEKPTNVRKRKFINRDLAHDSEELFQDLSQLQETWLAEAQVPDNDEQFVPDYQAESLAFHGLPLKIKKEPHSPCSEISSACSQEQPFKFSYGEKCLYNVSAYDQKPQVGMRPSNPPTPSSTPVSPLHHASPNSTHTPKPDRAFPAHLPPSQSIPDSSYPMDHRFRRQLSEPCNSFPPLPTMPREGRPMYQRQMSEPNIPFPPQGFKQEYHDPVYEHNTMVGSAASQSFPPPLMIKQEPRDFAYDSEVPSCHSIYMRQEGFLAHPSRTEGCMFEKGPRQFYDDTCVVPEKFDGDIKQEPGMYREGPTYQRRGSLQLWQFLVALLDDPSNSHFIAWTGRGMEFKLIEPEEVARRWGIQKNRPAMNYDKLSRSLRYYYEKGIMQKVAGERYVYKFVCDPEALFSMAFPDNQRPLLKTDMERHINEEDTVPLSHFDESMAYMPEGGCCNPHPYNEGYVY
Method in brief: as §1

**Q.** Which results are given for TTCTGA?
**A.** binding signal [1]: 1.37 fold enrichment (6-mer frequency, TF over GST control); binding signal [2]: 1.39 fold enrichment (6-mer frequency, TF over GST control); binding signal [3]: 1.27 fold enrichment (6-mer frequency, TF over GST control); binding signal [4]: 1.31 fold enrichment (6-mer frequency, TF over GST control); binding signal [5]: 1.27 fold enrichment (6-mer frequency, TF over GST control); binding signal [6]: 1.32 fold enrichment (6-mer frequency, TF over GST control); binding signal [7]: 1.21 fold enrichment (6-mer frequency, TF over GST control); binding signal [8]: 1.32 fold enrichment (6-mer frequency, TF over GST control); binding signal [9]: 1.38 fold enrichment (6-mer frequency, TF over GST control); binding signal [10]: 1.22 fold enrichment (6-mer frequency, TF over GST control); binding signal [11]: 1.23 fold enrichment (6-mer frequency, TF over GST control); binding signal [12]: 1.48 fold enrichment (6-mer frequency, TF over GST control); binding signal [13]: 1.03 fold enrichment (6-mer frequency, TF over GST control); binding signal [14]: 1.45 fold enrichment (6-mer frequency, TF over GST control); binding signal [15]: 1.4 fold enrichment (6-mer frequency, TF over GST control); binding signal [16]: 1.23 fold enrichment (6-mer frequency, TF over GST control); binding signal [17]: 1.13 fold enrichment (6-mer frequency, TF over GST control); binding signal [18]: 1.41 fold enrichment (6-mer frequency, TF over GST control); binding signal [19]: 1.27 fold enrichment (6-mer frequency, TF over GST control)
